Compound activity (PubChem)
The list is not random: actives were taken first. Their share in the collection is about 8.9%.
KB-3-1 tox: KB-3-1 parental cell cytotoxicity. AID 1347075. actives 1.4% (n = 400,000). Potency, µM (series often up to 46.1 µM), hits mostly cytotoxic. KB-3-1 viability, CellTiter-Glo ATP luminescence, 72 h; also: potency is read from the fitted curve at half-maximal effect; % is scaled to controls: 0 for no effect and ±100 for the full control effect; nearly all actives have a fitted effect of over 60% in size
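Multi-concentration cytotoxicity screen in KB-3-1 cells grown in DMEM lacking phenol red with 10% FBS. After 72 h at 37 °C with compound, ATP-dependent luminescence was recorded.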
DRD3 agonist: activates the human D3 dopamine receptor; D3R DiscoveRx beta-arrestin cells, luminescence, 90 min; max activation, %; actives 0.58% (n = 410,000); in the data active = max activation above about 30%; also: 0% is about no effect
Target sequence (P35462 whole entry, looked up): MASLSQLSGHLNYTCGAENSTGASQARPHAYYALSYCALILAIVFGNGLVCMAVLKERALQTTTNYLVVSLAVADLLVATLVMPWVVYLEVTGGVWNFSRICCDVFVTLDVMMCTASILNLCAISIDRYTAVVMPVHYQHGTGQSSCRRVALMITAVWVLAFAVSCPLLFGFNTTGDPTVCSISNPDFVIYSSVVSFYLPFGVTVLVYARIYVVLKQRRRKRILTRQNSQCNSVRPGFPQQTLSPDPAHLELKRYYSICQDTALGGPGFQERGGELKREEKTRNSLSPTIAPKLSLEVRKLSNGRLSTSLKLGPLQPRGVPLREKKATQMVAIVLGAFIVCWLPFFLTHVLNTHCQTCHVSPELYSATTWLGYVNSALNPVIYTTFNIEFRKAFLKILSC
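Agonist mode: compounds and dopamine controls were applied to plated cells for 90 min at 37 degrees C after an overnight attachment at 1500 cells/well. Luminescent read-out followed 30 - 60 minutes at room temperature with DiscoveRx detection reagent.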
D3 antag: D3 dopamine receptor (human) antagonism. P35462. D3R cells, DiscoveRx beta-arrestin luminescence, antagonist mode; stronger effect = lower value. max response, negative = inhibition, %. actives 2.5% (n = 360,000). AID 652054; in the data active = max response below about -50%; inconclusive = no clear call, values can overlap the other calls; also: % is scaled to controls: 0 for no effect and ±100 for the full control effect
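Cells plated overnight at 1500 cells/well, then exposed to library compounds with dopamine controls for 90 minutes at 37 degrees C. DiscoveRx reagent added for 30–60 minutes at room temperature; luminescence read, quantitative HTS format.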
MCF10A rereplic: inducers of DNA re-replication in MCF 10A breast cells; MCF 10A DNA re-replication, Hoechst nuclear intensity, 48 h; Potency, µM (titrated, usually from 46.1 µM), for the others: at the top dose activity, positive = re-replication, actives largely listed as activators; actives 2.9% (n = 350,000); also: potency is read from the fitted curve at half-maximal effect; % of control where 0% means no effect; nearly all actives have a fitted effect of over 50% in size
KB-V1 MDR tox: KB-V1 MDR subline cytotoxicity. KB-V1 MDR cells viability, CellTiter-Glo, 72 h. Potency, µM (series often up to 46.1 µM), most hits filed as cytotoxic. actives 3.4% (n = 400,000); also: potency is read from the fitted curve at half-maximal effect; % is scaled to controls: 0 for no effect and ±100 for the full control effect; nearly all actives have a fitted effect of over 60% in size
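Compound-treated KB-V1 multidrug-resistant cells, 72 h, 37 degrees C; viability by CellTiter-Glo. Fitted qHTS curves give the values.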
SW480 rerep: inducers of DNA re-replication in SW480 colon cancer cells; actives 1.8% (n = 340,000); Potency, µM (highest dose often 46.1 µM), inactives show at the highest dose re-replication activation, most hits filed as activators; SW480 DNA re-replication, Hoechst DNA content imaging, 48 h; also: potency is read from the fitted curve at half-maximal effect; % of control where 0% means no effect; nearly all actives have a fitted effect of over 55% in size
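SW480 cells exposed to compounds for 48 hr at 37 C, 5% CO2, then Hoechst-stained 40 min. Nuclear DNA content imaged by fluorescence scanning (405 nm excitation, 500-530 nm emission); re-replication scored as increased high-intensity nuclei.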
An asterisk follows results filed as active; i = inactive; ? = inconclusive; nt = no result given; [ ] = remark or other dose. Unless noted, calls follow the shape of the dose curve; as a rule, active = well fitted curve in the direction sought with a large enough effect; inconclusive = small, poorly fitted or top-dose-only effect, or another doubt; inactive = no such curve, though single readings can be large; an effect the other way counts as inactive or inconclusive.

SMILES	KB-3-1 tox	DRD3 agonist	D3 antag	MCF10A rereplic	KB-V1 MDR tox	SW480 rerep
CN(C)CCCNc1c2c(nc3ccccc13)CCC2	?	-10	-1	4%	i	-13%
CCn1c(=O)n(CC)c2cc(S(=O)(=O)N3CCCCC3)c(C)cc21	i	31*	21	4%	?	-6%
CCc1ccccc1N1C(=O)N(Cc2ccccc2C)c2ccccc2S1(=O)=O	?	-4	nt	nt	?	nt
C=C1C(O)[C@@H]2O[C@]3(CC[C@H](/C=C/C(C)[C@@H]4CC(C)=CC5(O[C@H](C[C@@](C)(O)CO)CCC5O)O4)O3)CC[C@H]2O[C@@H]1C(O)CC(C)[C@H]1OC2(CCCCO2)CCC1C (stereo partly drawn)	0.021µM*	-29	-78*	14%	?	?
O=C(c1cc2ccccc2oc1=O)N(Cc1ccco1)Cc1cccs1	i	-8	-18	?	5.2µM*	0%
O=C(CN1C(=O)c2ccccc2S1(=O)=O)NC1CCCC1	i	-3	-52*	-4%	i	5%
COc1cnc(-c2ccccn2)nc1Oc1c(C)cccc1C	i	-17	-18	?	?	?
Cc1cccc(NC(=S)N/N=C/c2cccc(O)c2)c1C	3.3µM*	2	-4	?	6.5µM*	7.3µM*
CC(C)c1ccc(-c2nnc3n(CCc4ccccc4)c(=O)c4ccccc4n23)cc1	i	7	nt	nt	i	nt
Cc1cc(-c2ccc(C)c(S(=O)(=O)N3CCN(c4ccc(F)cc4)CC3)c2)on1	?	2	-8	18%	i	?
O=C(NC1CCCC1)C1c2ccccc2OCC(=O)N1C1CC1 (stereo not drawn)	i	2	0	nt	i	nt
O=C(NN=Cc1ccc2c(c1)OCO2)NN=Cc1ccc2c(c1)OCO2	i	46*	45	?	?	19%
CC(C)CCNC(=O)c1ccc2nc(CCc3ccccc3)oc2c1	i	1	nt	nt	i	nt
Brc1cccc[n+]1Cc1ccc(C[n+]2ccccc2Br)cc1	?	nt	nt	nt	i	nt
CCn1c(COc2ccc(C)cc2)nnc1SCc1nc2ccccc2[nH]1	i	-2	?	22%	2.6µM*	2%
O=C(NCc1ccccn1)c1cc(-c2ccc(Cl)cc2)nc2ccccc12	i	13	25	18%	12µM*	0%
CCOC(=O)c1ccc(NC(=O)c2ccc(CN3C(=O)CCn4nc(C)cc43)cc2)cc1	i	-4	nt	nt	i	nt
COc1ccc(-c2noc(-c3cccnc3NCc3ccco3)n2)cc1	i	3	nt	nt	i	nt
Cc1ccc(-c2ccc(C(=O)O)c(C)n2)cc1	i	1	0	-47%	i	2.3µM*
COc1ccc(/C=C/c2cc(=O)c3cc(Cl)ccc3o2)cc1	i	4	8	21µM*	?	?
Cc1ccc(-c2cc3nn(-c4ccccc4)c(N)c3c(=O)o2)cc1	21µM*	-1	31	16%	16µM*	?
O=c1nc(/C=C/c2cc([N+](=O)[O-])ccc2Cl)cc(C(F)(F)F)[nH]1	i	-12	-69*	3.3µM*	?	7%
CCOC(=O)C1CCCN(C(=O)c2ccc3c(=O)n(CCOC)c(=S)[nH]c3c2)C1 (stereo not drawn)	i	4	14	?	23µM*	0%
Cc1ccc(OCCOCCN2CCCCC2)c([N+](=O)[O-])c1	i	-11	-17	-1%	i	?
COc1ccc(NC(=O)c2cc3nc(-c4ccc(Cl)c(Cl)c4)cc(C(F)(F)F)n3n2)c(OC)c1	nt	3	nt	nt	nt	nt
SMILES	KB-3-1 tox	DRD3 agonist	D3 antag	MCF10A rereplic	KB-V1 MDR tox	SW480 rerep
Cn1cccc1C(=O)Nc1nc(-c2ccccn2)cs1	10µM*	-3	-56*	17%	?	?
CCOc1ccc(CNS(=O)(=O)c2ccc(-c3cc(C(F)(F)F)on3)s2)cc1	nt	1	nt	nt	nt	nt
COC(=O)c1c(NC(=O)C(C)C)sc2c1C(C(=O)OC)CC2 (stereo not drawn)	?	-2	?	-3%	13µM*	-3%
Nc1cccc(C#Cc2ccc3c(=O)c4ccccc4oc3c2)c1	i	27	11	-31%	i	-6%
CC(=O)c1ccc(NC(=O)CSc2nnc3ccc(-c4ccc(F)cc4)nn23)cc1	nt	5	nt	nt	nt	nt
COc1ccc(/C=N/NC(=S)Nc2ccccc2[N+](=O)[O-])cc1O	?	7	7	?	12µM*	?
O=C(c1cc2ccccc2[nH]1)c1cc2cc(O)ccc2[nH]1	i	nt	nt	nt	i	nt
Fc1cccc(-c2nc(-c3ccncc3)no2)c1	i	5	nt	nt	i	nt
Cc1ccc2c(c1)NC(=O)[C@@]1(C)[C@@H](c3ccccc3)[C@H]3COc4ccccc4[C@@H]3N1C2=O	i	-1	0	-8%	i	2%
CCn1c(=O)c2sccc2n2c(CCC(=O)N3CCN(c4ccccc4OC)CC3)nnc12	i	2	nt	nt	i	nt
O=C(CCN1CCN(c2ccc(F)cc2)CC1)Nc1ccc(F)cc1	i	-21	-82*	-1%	i	-3%
CSc1nc(N2CCN(Cc3ccc4c(c3)OCO4)CC2)c2ccccc2n1	?	-2	-64*	?	i	4%
Cc1nn2c(=O)cc(COC(=O)c3ccccc3NC(=O)c3cccs3)nc2s1	nt	10	nt	nt	nt	nt
CCCCCCCCNCCS(=O)(=O)NCc1ccccc1OC	i	-32	-60*	-3%	i	-5%
O=C(NC1CCCCC1)N1CCCC(c2nc(-c3ccc(S(=O)(=O)N4CCCC4)cc3)no2)C1 (stereo not drawn)	?	-3	4	6%	3.7µM*	-1%
COc1cc(/C=C(\C#N)c2nc(-c3cc4ccccc4oc3=O)cs2)ccc1O	i	-12	-30	0.92µM*	i	-4%
S=C1SCN(CC2CC2)CN1CC1CC1	i	4	2	-1%	i	5.8µM*
Cc1ccc(Cl)cc1N1CCN(S(=O)(=O)c2ccc3c(c2)CCCN3C(=O)C2CCC2)CC1	i	-16	nt	nt	i	nt
COc1cccc(-c2csc(N3CCN(C(=O)Nc4ccc(Cl)cc4)CC3)n2)c1	i	1	35	21%	i	29%
CC1C/C(=C/c2ccncc2)C(=O)/C(=C/c2ccncc2)C1 (stereo not drawn)	?	-6	-14	0.46µM*	i	?
COc1ccc(Br)cc1C(C[N+](=O)[O-])c1c(N)n(C)c(=O)n(C)c1=O (stereo not drawn)	?	-4	0	?	?	3%
O=C(Cc1ccccc1)N/N=C/c1cc(Br)cc(Br)c1O	?	-24	-28	7.3µM*	i	4.1µM*
